# Bioassay records (PubChem BioAssay)
# Most compounds without a hit are left out; they make up all but 7.5% or so of the library.
# SMN2 splice up: qHTS Assay for Enhancers of SMN2 Splice Variant Expression; HEK293 SMN2-luciferase splicing reporter, luminescence, 30-36 h; Potency, µM (series often up to 46.1 µM), usual class: activators; 2.8% of 210,000 active; note: nearly all actives have a fitted effect of over 55% in size
#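 HEK293 cells carry an SMN2 minigene-luciferase reporter in which exon 7 inclusion puts luciferase in frame. Cells were seeded at 2000 cells/well, attached for 10-12 hours, then exposed to compounds for 30-36 hours at 37C before ONE-Glo luminescence.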
# ELG1 genotoxic: qHTS screen for small molecules that induce genotoxicity in human embryonic kidney (HEK293T) cells expressing luciferase-tagged ELG1 | HEK293T ELG1-luciferase reporter, luminescence, 16 h | AID 504466, 2011 | 1.3% of 330,000 active | Potency, µM (doses to about 46 µM), hits mostly activators; note: nearly all actives have a fitted effect of over 60% in size
#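 After overnight (16 hr) compound treatment at 37 °C, ELG1-luciferase HEK293T cells were lysed with ONE-Glo; luminescence quantified 30 min later at room temperature.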
# Rab9 promoter act: qHTS Assay for Rab9 Promoter Activators; Huh7 Rab9 promoter-luciferase reporter, luminescence, 24 h; 2.8% of 320,000 active; Potency, µM (series often up to 9.22 µM), actives largely listed as activators; note: nearly all actives have a fitted effect of over 60% in size
#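 Huh7 reporter line, Rab9 promoter upstream of luciferase. Compound exposure 24 h at 37 °C in reduced-serum medium with 10% FBS. Read-out: luminescence.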
# NPC1 promoter act: qHTS Assay for NPC1 Promoter Activators. Huh7 NPC1 promoter luciferase reporter, 24 h. 2.4% of 320,000 active. Potency, µM (titrated, usually from 9.22 µM), hits mostly activators; note: nearly all actives have a fitted effect of over 60% in size
#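 Luminescence read-out of NPC1 promoter-driven luciferase in stably transfected Huh7 cells; compounds delivered in DMSO and left 24 h at 37C, 5% CO2, qHTS titration format.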
# FLuc modulator: qHTS profiling assay for firefly luciferase inhibitor/activator using purifed enzyme and Km concentrations of substrates (counterscreen for miR-21 project). Luciferin 4-monooxygenase (Photinus pyralis), P08659. purified FLuc, Km substrates, luminescence inhibition. Potency, µM (titrated, usually from 57.5 µM), actives largely listed as inhibitors. 6.9% of 360,000 active. AID 588342, 2011; note: nearly all actives have a fitted effect of over 55% in size
# Target sequence (P08659 whole entry, looked up): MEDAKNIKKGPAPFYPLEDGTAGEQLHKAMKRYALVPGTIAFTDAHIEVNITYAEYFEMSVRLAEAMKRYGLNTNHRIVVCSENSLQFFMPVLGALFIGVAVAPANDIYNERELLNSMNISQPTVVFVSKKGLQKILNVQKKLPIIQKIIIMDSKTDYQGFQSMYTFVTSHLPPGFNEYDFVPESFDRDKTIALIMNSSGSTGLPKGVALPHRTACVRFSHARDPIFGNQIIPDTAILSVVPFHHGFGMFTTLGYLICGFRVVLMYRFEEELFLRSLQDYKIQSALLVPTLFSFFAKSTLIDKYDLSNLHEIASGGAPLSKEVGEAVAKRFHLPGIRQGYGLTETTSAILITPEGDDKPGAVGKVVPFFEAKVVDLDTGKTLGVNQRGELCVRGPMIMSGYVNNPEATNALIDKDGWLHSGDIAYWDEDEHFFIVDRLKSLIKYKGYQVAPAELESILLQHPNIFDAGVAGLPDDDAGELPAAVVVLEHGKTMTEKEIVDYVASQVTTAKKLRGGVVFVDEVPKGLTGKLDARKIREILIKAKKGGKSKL
#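 Purified P. pyralis luciferase (10nM final) with 10uM D-luciferin and 10uM ATP (Km levels) in 50mM Tris acetate pH 7.5, 10mM Mg acetate, 0.01% Tween-20, 0.05% BSA; qHTS 6-point titration, ~60 µM downward; luminescence read.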
# Luc counter: Counterscreen for Luciferase (Kinase-Glo TM) Inhibition; 0.28% of 200,000 active; Luciferin 4-monooxygenase (Photuris pensylvanica), Q27757; Kinase-Glo luciferase, ATP luminescence, 8 min; Potency, µM (top dose mostly 38.3 µM), hits mostly inhibitors; note: nearly all actives have a fitted effect of over 60% in size
#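 Inhibition of Kinase-Glo luciferase light generation was assessed at 10 uM ATP in pH 7.2 imidazole buffer, with luminescence measured after eight minutes at ambient temperature.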
# A number is an active result; – = inactive; ? = inconclusive; · = no result shown; ! = a repeat was not active; [ ] = another dose, or the depositor's remark. Calls come from the whole dose curve; as a rule, active = well fitted curve in the direction sought with a large enough effect; inconclusive = small, poorly fitted or top-dose-only effect, or another doubt; inactive = no such curve, though single readings can be large; an effect the other way counts as inactive or inconclusive.
SMILES,SMN2 splice up,ELG1 genotoxic,Rab9 promoter act,NPC1 promoter act,FLuc modulator,Luc counter
O=C(Cc1ccc(Cl)c(Cl)c1)OCC(=O)c1ccc[nH]1,–,–,–,–,–,–
Cc1cc(NC(=O)CCC(=O)N(CC(=O)NCC2CCCO2)c2ccc(F)c(Cl)c2)no1 (stereo not drawn),·,–,–,–,–,·
Cc1ccc2nc(Nc3nc(-c4ccccc4)cc(=O)[nH]3)nc(C)c2c1,–,?,–,–,–,–
CC(/C=N/NC(=O)c1ccco1)=C\c1ccccc1,2.51µM,2.31µM,0.355µM,0.562µM,2.39µM,–
COc1cc(OC)cc(C(=O)NCC(=O)OC2CCCCC2=O)c1 (stereo not drawn),·,–,–,–,–,·
Clc1ccccc1-c1nc(-c2ccncc2)no1,?,10µM,1.3µM,4µM,6.7µM,–[7.66 µM]
O=C(/C=C/Nc1ccccc1F)c1ccc(Br)cc1,5µM,1µM,0.79µM,0.56µM,0.48µM,–
COC(=O)N1CCC2(CCCN(C(=O)Nc3ccccc3)C2)CC1,–,·,·,·,·,–
O=C(NCC(=O)N(c1cccnc1)C(C(=O)NC1CCCC1)c1ccccc1F)c1ccco1 (stereo not drawn),·,–,–,–,–,·
CCN(CC(=O)Nc1c(F)cccc1F)C(=O)CSc1nc(C)cc(C)n1,·,–,–,–,–,·
COc1cccc(NC(=O)c2ccc(OC(F)(F)F)cc2)c1,·,?,1.78µM,3.98µM,2.39µM,·
O=C(N/N=C(\c1ccccc1)c1cccnc1)c1cccc(F)c1,·,16µM,–,–,–,·
CN(C)C(=O)c1ccc(NC(=O)c2ccccc2Sc2ccccc2C#N)cc1,–,–,–,–,–,–
COc1ccccc1NC(=O)CN(C)S(=O)(=O)c1ccc2c(c1)c(=O)n(C)c(=O)n2C,–,·,·,·,–,·
O=c1oc2ccccc2cc1O,–,·,·,·,·,–
COc1ccc(C(=O)Nc2nnc(S(=O)(=O)N3CCC(C)CC3)s2)cc1OC,·,–,–,–,3.38µM!,·
COc1cccc2sc(NC(=O)c3ccc4c(c3)OCCO4)nc12,·,·,·,·,0.95µM,·
COc1ccc(NC(=O)c2csc3c2CCCCC3)cc1,7.9µM,·,·,·,5.4µM,·
Cc1ccc(-c2nc3cc(NC(=O)c4cc5ccccc5o4)ccc3o2)cc1Cl,–,·,·,·,–,·
CCOC(=O)c1sc(NC(=S)NC(=O)CC(C)C)cc1C,–,–,?,–,19µM,–
Cn1nc(Oc2ncc(C(F)(F)F)cc2Cl)cc1C(F)(F)F,–,–,–,–,–,–
COc1ccc(OC)c(CCNC(=O)c2cc3cccc4c3n2CCS4)c1,·,·,·,·,–,·
COc1ncccc1-c1nnn(-c2ccc(F)cc2)n1,·,9.2µM,4µM,2.8µM,5.4µM,·
CC(CC(=O)Nc1cccc(F)c1)S(=O)(=O)c1ccc2c(c1)NC(=O)CO2 (stereo not drawn),·,–[9.26 µM],–,–,–,·
Cc1cccc(NC(=O)N2CCN(Cc3ccccc3)CC2)c1,–,–,–,–,17µM,–
SMILES,SMN2 splice up,ELG1 genotoxic,Rab9 promoter act,NPC1 promoter act,FLuc modulator,Luc counter
Cc1ccc2nc(SCC(=O)N3CCN(c4ccccc4)CC3)[nH]c2c1,·,–,–,–,–,·
CC(C)c1cc(C(=O)NNC(=S)NC2CCCCC2)cs1,·,?,?,4µM,?,·
COc1ccccc1OCc1cc(C(=O)N(C)CCC2CCCCO2)no1 (stereo not drawn),·,10µM,1.6µM,2.5µM,12µM,·
CC(C)(C)OC(=O)C[C@H]1C/C=C\C[C@H](CC(=O)N[C@H](CO)Cc2ccccc2)C(=O)N[C@H](Cc2ccccc2)COC1=O,·,–,·,·,·,·
CCC(=O)Nc1nc(C)c(-c2csc(Nc3ccccn3)n2)s1,–,–,?,?,17µM,–
C/C(=N\Nc1nc(C)cc(-c2ccccc2)n1)c1ccc(O)cc1,·,–,–,–,4.3µM,·
CCC1Sc2ccc(S(=O)(=O)CCC(=O)Nc3cccc(Br)c3)cc2NC1=O (stereo not drawn),·,–[9.26 µM],–,–,–,·
COC(=O)C1CCN(C(=O)COC(=O)CNC(=O)c2ccc(Cl)cc2Cl)CC1,·,–,–,–,–,·
Cc1nc2nc(NCc3cccc(Cl)c3)[nH]n2c(=O)c1Cc1ccccc1,–,·,·,·,?,·
Nc1n[nH]c(N)c1N=Nc1ccc2c(c1)OCO2,–,–,?,?,12µM,–
COCCNC(=O)c1ccc(-c2nc(CN3CCc4ccccc43)c(C)o2)cc1,·,·,·,·,–,·
Cc1c(C(=O)N2CCOCC2)oc2ccc(S(=O)(=O)N3CCCC3)cc12,–,·,0.016µM,?,–,–
Cc1ccc(-c2csc(NC(=O)/C=C/c3cccs3)n2)cc1C,–,–,–,–,?,–
COc1cc(/C=N/NC(=Nc2ccc(C)cc2)c2nc3ccccc3s2)ccc1O,–,2.6µM,?,–,2.7µM,–
O=C(CC1CCCCC1)NCCS(=O)(=O)N1CCN(c2ccccc2)CC1,·,–,–,–,–,·
CN(C)S(=O)(=O)c1ccc(C(=O)N2CCN(S(=O)(=O)c3cccs3)CC2)cc1,–,–,–,–,–,–
Cc1ccccc1Nc1c(-c2ccc(N3CCOCC3)cc2)nc2cccc(C)n12,–,·,·,·,1.3µM,·
CC1(C(=O)OCC(=O)c2c[nH]c3ccccc23)CC1(Cl)Cl (stereo not drawn),?,?,3.2µM,4µM,6.7µM,–
O=C(NCCSCc1ccco1)Nc1cccc(Cl)c1,?,–,?,?,17µM,–
C/C(=N/NC(=O)c1ccc2c(c1)OCO2)c1ccc(NC(=O)c2ccc(F)cc2)cc1,·,14.6µM,–,–,–,·
CCc1ccccc1Nc1sc(C(=O)c2cccc(OC)c2)c(N)c1S(=O)(=O)c1ccccc1,–,·,·,·,–,·
CCc1ccc2oc(-c3cc(N)ccc3O)nc2c1,25.1µM,–,4.47µM,3.16µM,0.338µM,–
O=C1/C(=C/c2ccc(O)cc2)COc2ccccc21,·,10µM,–,–,0.76µM,·
Cc1[nH]n(-c2ccccc2)c(=O)c1/C=N/NC(=O)C(C)C,–,–,–,–,–,–
Oc1ccccc1-c1cc(-c2ccccc2Cl)[nH]n1,3.5µM,·,·,·,0.67µM,–
SMILES,SMN2 splice up,ELG1 genotoxic,Rab9 promoter act,NPC1 promoter act,FLuc modulator,Luc counter
COc1cc(OC)cc(C(=O)Nc2ccc(-c3nc4ccccc4o3)cc2)c1,–,–,–,–,–,–
Cc1n[nH]c(=O)c2c(NC(=O)CSc3nncn3C(C)C)oc(C)c12,·,–,–,–,–,·
CC(C)c1ccc(/C=C/C(=O)n2nnc3ccccc32)cc1,–,·,·,·,1.7µM,–
Fc1ccccc1NC(=S)NCCc1ccc(Cl)cc1,·,?,?,?,19µM,·
COc1cccc(NC(=O)CC(C)S(=O)(=O)c2ccc3c(c2)NC(=O)CO3)c1 (stereo not drawn),·,·,·,·,–,·
O=C(COc1ccc(F)cc1)NC1CC(=O)N(c2ccc3c(c2)OCCO3)C1 (stereo not drawn),·,·,·,·,–,·
Cc1ccc(-n2c(C)cc(/C=N/NC(=O)c3ccncc3)c2C)cc1C,–,–,–,–,8.49µM,–
